Screens (PubChem BioAssay)
Only some compounds are listed: those with a hit (about 2.4% of all), similar ones and a draw of the others.
M1 ag – human M1 muscarinic receptor agonists, primary screen, Fluo-8 calcium fluorescence, CHO-K1 cells, HTS; Muscarinic acetylcholine receptor M1 (Homo sapiens), P11229; CHO-K1 hM1, agonist mode; 0% DMSO, 100% acetylcholine EC100; activation, % at 3 µM; actives 0.33% (n = 360,000);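 active means activation above the run's mean compound activation plus 3 SD, cut at about 16% in these data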;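 further: peak over basal fluorescence ratio within a 140 s kinetic read after compound addition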
Target sequence (P11229 whole entry, looked up): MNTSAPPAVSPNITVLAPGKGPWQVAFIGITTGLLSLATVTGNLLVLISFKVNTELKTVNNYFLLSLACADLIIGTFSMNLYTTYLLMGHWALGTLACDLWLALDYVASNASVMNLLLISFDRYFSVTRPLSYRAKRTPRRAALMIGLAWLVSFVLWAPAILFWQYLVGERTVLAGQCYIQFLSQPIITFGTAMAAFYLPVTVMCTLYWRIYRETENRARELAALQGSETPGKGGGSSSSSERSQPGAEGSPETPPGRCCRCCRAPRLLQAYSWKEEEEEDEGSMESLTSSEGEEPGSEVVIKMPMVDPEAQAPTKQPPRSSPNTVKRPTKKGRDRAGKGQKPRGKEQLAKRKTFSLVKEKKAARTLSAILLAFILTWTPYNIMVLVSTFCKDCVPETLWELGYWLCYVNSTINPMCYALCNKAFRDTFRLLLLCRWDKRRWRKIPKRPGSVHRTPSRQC
CHO-K1 Ca ag – counter-screen for M1 agonists: effect in parental CHO-K1 cells. activation, % at 3 µM. AID 602248, 2012. Fluo-8 calcium fluorescence; scaled to maximal ATP response, vehicle zero. actives 0.48% (n = 360,000); in the data active means activation above about 15%;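 further: untransfected CHO-K1 host cells lacking M1 receptor as counterscreen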
CHRM1 PAM – human M1 muscarinic receptor positive allosteric modulators, primary screen, CHO-K1 cells, Fluo-8 calcium fluorescence, 1536-well. Muscarinic acetylcholine receptor M1 (Homo sapiens), P11229. CHO-K1 hM1, ACh EC20; 0% = ACh EC20, 100% = maximal ACh. activation, % at 3 µM. actives 0.088% (n = 360,000). AID 588819, 2011; in the data active means activation above about 19%, passing the limit was not always enough
CHRM1 antagonist – human M1 muscarinic receptor antagonists, primary screen, CHO-K1 cells, Fluo-8 calcium fluorescence, 1536-well; CHO-K1 hM1, ACh EC80 antagonist; Muscarinic acetylcholine receptor M1 (Homo sapiens), P11229; actives 1.3% (n = 360,000); inhibition, % at 3 µM;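 active means percent inhibition above its own plate's cutoff, namely the mean of that plate's compound wells plus 3 SD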;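 further: peak over basal fluorescence ratio during 140 s after agonist addition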
CHO-K1 Ca antag – M1 antagonist counterscreen hit in parental CHO-K1 cells. ATP-induced calcium, Fluo-8 fluorescence. inhibition, % at 3 µM. actives 0.6% (n = 360,000);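 active means inhibition above a per-plate cutoff, the plate's mean sample inhibition plus 3 SD, cut at about 24% in these data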
M1 PAM parental – nonselective calcium activators in parental CHO-K1 cells, primary screen, counter-screen for M1 PAM project, cell-based, Fluo-8 calcium fluorescence, full deck, 1536-well. ATP EC20; 0% at ATP EC20, 100% at ATP max. activation, % at 3 µM. actives 0.02% (n = 360,000);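 active means activation above the run cutoff, the mean activation of all test compounds plus 3 SD, cut at about 40% in these data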;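 further: peak over basal fluorescence ratio in a 140 s read after ATP addition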
Of the large screens only hits and unclear results are named; the others gave an inactive call.

Cn1c(CCNC(=O)c2ccccc2F)nnc1SCc1nc2ccccc2c(=O)[nH]1	CHRM1 PAM 29.6
CCOc1ccc(N2CC(C(=O)Nc3nnc(CC)s3)CC2=O)cc1 (stereo not drawn)	CHRM1 PAM 28
O=C(c1cc(Br)c(Br)s1)N1CCN(c2ccccn2)CC1	CHRM1 antagonist 39
O=C(NCCC(=O)N1CCN(c2ccccn2)CC1)c1ccc(Cl)cc1	none
CC(C)(C)OC(=O)NCCc1nnc(SCC(=O)Nc2ccc(Br)cc2)o1	CHO-K1 Ca ag 29
O=C1c2cccc3c(N4CCCCC4)ccc(c23)C(=O)N1CCO	CHO-K1 Ca ag 16.5
O=C(/C=C/c1ccc(F)cc1)NC(=S)NNC(=O)[C@H]1C[C@@H]1c1ccccc1	M1 ag 49, CHO-K1 Ca ag 40
Cc1cc(=O)n2nc(N3CCCC(C(=O)N4CCc5ccccc54)C3)sc2n1 (stereo not drawn)	CHRM1 antagonist 96.7
CC(C)(C)N(Cc1ccccc1)C(=O)COC(=O)C1CCN(c2ccc(C(F)(F)F)cn2)CC1	none
O=C(COc1ccc(S(=O)(=O)NC2CCCCC2)cc1)N1CCN(c2cccc(Cl)c2)CC1	CHRM1 antagonist 26
CN(C)CCNC(=O)c1ccc2c(c1)NC(=O)c1ccccc1S2	none
O=C(OCCN1C(=O)c2cccc3c(N4CCOCC4)ccc(c23)C1=O)c1ccccc1Cl	CHO-K1 Ca ag 17.9, CHRM1 antagonist 43.7
Cc1nn(-c2ccccc2)c(Cl)c1/C=N/O	none
CC1Cc2ccccc2N1C(=O)CN(C)CC(=O)Nc1ccc(F)cc1 (stereo not drawn)	none
Cc1ccc(S(=O)(=O)CC2CSc3nnc(C)c(=O)n32)cc1 (stereo not drawn)	none
CCOC(=O)c1cc2sccc2n1CC(=O)Nc1ccc(OC)cc1OC	none
O=C(c1cc(-c2cccs2)nn1-c1ccccc1)N1CCN(S(=O)(=O)c2ccccc2)CC1	CHRM1 antagonist 27.8
O=C(CSc1ccc(Cl)cc1)N1N=CCC1c1ccccc1 (stereo not drawn)	none
COc1ccc(C(=O)NC(=S)NNC(=O)[C@H]2C[C@@H]2c2ccccc2)cc1OC	M1 ag 19
Cc1ccc(NC(=O)C2(c3ccccc3)CCOCC2)cc1	none
CN(C)Cc1c(C(=O)N/N=C/C2CC=CCC2)nnn1-c1nonc1N (stereo not drawn)	none
CCC(C)(C)C1CCc2[nH]nc(C(=O)NCCNC(=O)OC(C)(C)C)c2C1 (stereo not drawn)	none
CCc1ccc(NC(=O)c2cc(S(=O)(=O)N3CCCC3)c[nH]2)cc1	none
Cc1ccc(NC(=O)c2nc(S(=O)(=O)Cc3ccccc3C)ncc2Cl)cc1C	CHO-K1 Ca antag 26
CC1(C)Cc2c(sc(NC(=O)c3ccc(Br)o3)c2C#N)CO1	CHO-K1 Ca antag 25
C[C@@H]1CN([C@@H](C)CO)C(=O)c2cc(Br)cnc2O[C@@H]1CN(C)Cc1cncnc1	none
COc1ccc(CC2(CO)CCN(Cc3cnn(-c4ccccc4)c3)CC2)cc1	none
CCOC(=O)C1CCCN(C(=O)Nc2c(-c3ccccc3)noc2C)C1 (stereo not drawn)	M1 ag 31
COc1ccc(CCNC(=O)c2ccc3c(c2)N(Cc2ccccc2)CCS3)cc1OC	CHRM1 antagonist 39.4
CC(=O)N(C)c1ccc(NC(=O)Nc2ccccc2C)cc1	none
CC1CCN(S(=O)(=O)c2ccc(NC(=O)C3CCCCC3C(=O)O)cc2)CC1 (stereo not drawn)	none
CCCC(C)C(=O)Nc1ccc(S(=O)(=O)N2CCCC2)cc1 (stereo not drawn)	none
C=CS(=O)(=O)c1c2cc(OC)ccc2nc2ccc(OC)cc12	none
S=C(Nc1ccc(Br)cc1)Nc1ccc2c(c1)OCCO2	CHRM1 antagonist 31
CCn1c(=O)n(CC(=O)Nc2ccc(F)cc2)c(=O)c2ccccc21	CHO-K1 Ca antag 29.1
O=C(NCc1nc(-c2ccc(C(F)(F)F)cc2)no1)Nc1ccc(F)cc1F	none
COC(=O)c1cc2occc2n1Cc1nc(-c2ccccc2F)oc1C	CHRM1 antagonist 53
CN(C)C(=O)C(NC(=O)c1ccccc1)=C(Cl)Cl	none
CCCn1nnnc1NCc1ccc(F)cc1	none
C=C(C)[C@@H]1CC=C(CN2CCN(Cc3ccccc3)CC2)CC1	CHRM1 antagonist 38
CCN1CCN(CCn2c(=S)[nH]c3ccccc3c2=O)CC1	CHRM1 antagonist 86
OCCNCc1c(OCc2ccc(Cl)cc2)ccc2ccccc12	CHO-K1 Ca ag 24
O=C(CC[C@H]1O[C@@H](n2cnc3c(NC(=O)c4ccccc4)ncnc32)[C@H](O)[C@@H]1O)NCCc1cc2ccccc2[nH]1	CHO-K1 Ca antag 27.2
CCOC(=O)[C@]12CCCC=C1N(Cc1cccc3ccccc13)C(=O)[C@H](CC(=O)NCC1CCCCC1)C2	none (no result: M1 ag, CHRM1 PAM, CHRM1 antagonist)
CN(C)C(C)(C)C#CC(O)(c1ccccc1)c1ccccc1	CHRM1 antagonist 100.1
O=C(CC1SC(=Nc2ccccc2)N(CCCO)C1=O)Nc1ccc(Cl)cc1 (stereo not drawn)	CHRM1 antagonist 30
CC(CCc1ccc(O)cc1)NCc1ccc(Br)cc1 (stereo not drawn)	CHRM1 antagonist 32.4
CC1(C(=O)NS(=O)(=O)c2cccs2)CCN1C(=O)Cc1ccc(Cl)cc1Cl (stereo not drawn)	none
Cc1ccc(-n2c(C)nc3c(cnn3-c3ccc(C)c(C)c3)c2=O)cc1C	none
Cc1ncc([N+](=O)[O-])n1CC(O)CCl (stereo not drawn)	M1 ag 17
Cc1cc(C)cc(NC(=O)CSc2nnc(-c3cc(C)[nH]n3)n2N)c1	none
Cc1cccc(Cn2c(N3CCCCC3C)nc3c2c(=O)[nH]c(=O)n3C)c1 (stereo not drawn)	CHRM1 antagonist 32
